# Test results published in publication PMC6792352, “Limited Chemical Structural Diversity Found to Modulate Thyroid Hormone Receptor in the Tox21 Chemical Library” (Environmental Health Perspectives, 2019).
# Where a name gives a salt, the structure may show the parent alone.
# Tested on: thyroid hormone receptor (endogenous TRα and TRβ)
# Parameters: species or system GH3-TRE-Luc (rat pituitary); GH3-TRE-Luc luciferase reporter, antagonist mode against 1 nM T3, loss of signal, qHTS
# Conditions: read-out: Average AC50 (uM) GH3-TRE-Antag, antagonist mode, 1 nM T3, no GH3 cytotoxicity hit
row,SMILES,AC50 [µM]
1,C=C1C[C@@H]2[C@H](CC[C@]3(C)C(=O)CC[C@@H]23)[C@@]2(C)C=CC(=O)C=C12 [Exemestane],34.6
2,CCCOc1ccc2nc(NC(=O)OC)sc2c1 [Tioxidazole],2.52
3,CCCCCCC(=O)O[C@H]1CC[C@H]2[C@@H]3CCc4cc(O)ccc4[C@H]3CC[C@]12C [Estradiol enanthate],18.9
4,"O=S(=O)(O)c1ccccc1/C=C/c1ccc(-c2ccc(/C=C/c3ccccc3S(=O)(=O)O)cc2)cc1 [Disodium 4,4'-bis(2-sulfostyryl)biphenyl]",26.4
5,CC(C)(O)c1cnn2c(-c3ccc(F)c(-c4c(F)cccc4C#N)c3)cnc2n1 [PharmaGSID_47330],42.1
6,CCN(CC)c1ccc2c(C)cc(=O)oc2c1 [7-Diethylamino-4-methylcoumarin],85.7
7,CCOCN(C(=O)CCl)c1c(C)cccc1CC [Acetochlor],75.3
8,C#C[C@]1(O)C=C[C@H]2[C@@H]3CCC4=CC(=O)CC[C@@H]4[C@H]3CC[C@@]21CC [Gestodene],15.5
9,CCCN(CCC)S(=O)(=O)c1ccc(C(=O)O)cc1 [Probenecid],4.15
10,"CCCCOCCOC(=O)COc1cc(Cl)c(Cl)cc1Cl [2,4,5-T-butotyl]",80.4
11,CCc1ccc(C(=O)C(C)CN2CCCCC2)cc1 (centres unmarked) [Eperisone hydrochloride],38.3
12,"Cc1cc(C(C)(C)c2ccc(O)c(C)c2)ccc1O [3,3'-Dimethylbisphenol A]",33.1
13,CSc1nc(NC2CC2)nc(NC(C)(C)C)n1 [Cybutryne],67.1
14,Oc1ccc2c(c1)-c1ccccc1C2 [3-Hydroxyfluorene],91.5
15,O=c1c(-c2ccc(O)cc2)coc2cc(O)ccc12 [Daidzein],87.6
16,CC(C)CCCCCCCCCCCCCCC(=O)O [Isooctadecanoic acid],16.3
17,[O-][N+](=Nc1ccccc1)c1ccccc1 [Azoxybenzene],> 50
18,CC(=O)[C@H]1CC[C@H]2[C@@H]3C=CC4=CC(=O)CC[C@@]4(C)[C@@H]3CC[C@]12C [Dydrogesterone],9.99
19,COC(=O)c1cc(Oc2ccc(Cl)cc2Cl)ccc1[N+](=O)[O-] [Bifenox],74

row,SMILES,AC50 [µM]
1,O=c1oc2c(O)c(O)cc3c(=O)oc4c(O)c(O)cc1c4c23 [Ellagic acid],12.9
2,COc1ccc(-n2nc(C(F)F)cc2-c2ccc([S+](C)[O-])cc2)cc1 (centres unmarked) [Difpas-pyrazole],70.2
3,CC(C(=O)O)c1ccc(C2CCCCC2)c2ccccc12 (centres unmarked) [Quadrisol],35.8
4,c1ccc(Nc2ccccc2)cc1 [Diphenylamine],83.1
5,CCCCOC(=O)c1ccc(O)cc1 [Butylparaben],> 50
6,O=C(N/N=C/c1ccc([N+](=O)[O-])o1)c1ccc(O)cc1 [Nifuroxazide],13.7
7,CCCCC[C@H](O)/C=C/[C@H]1[C@H](O)CC(=O)[C@@H]1C/C=C\CCCC(=O)O [Dinoprostone],4.68
8,Clc1ccc(Cn2c(CN3CCCC3)nc3ccccc32)cc1 [Clemizole hydrochloride],13.3
9,CC(C(=O)O)c1ccc(N2Cc3ccccc3C2=O)cc1 (centres unmarked) [Indoprofen],7.85
10,O=C(CCCCCCCCC#CI)Oc1ccccc1 [Phenyl 11-iodo-10-undecynoate],21.5
11,CCCCCCCCCCCC(=O)OCC(O)CO (centres unmarked) [1-Monolaurin],47.2
12,"CC(Cc1ccc(C(C)(C)C)cc1)CN1C[C@@H](C)O[C@@H](C)C1 (stereo partly drawn) [(2R,6S)-Fenpropimorph]",47.3
13,Fc1ccc([C@@]2(Cn3cncn3)O[C@@H]2c2ccccc2Cl)cc1 (racemic) [Epoxiconazole],41.2
14,CCCCCC(C=O)=Cc1ccccc1 [Pentylcinnamaldehyde],> 50
15,Cc1cc(C)c(/C=C2\C(=O)Nc3ccccc32)[nH]1 [SU-5416],18.1
16,"CNC(=O)Nc1ccc(Cl)c(Cl)c1 [N-(3,4-Dichlorophenyl)-N'-methylurea]",48.2
17,O=C(c1ccccc1)C1CCCCC1 [Cyclohexylphenylketone],69.7
18,C=C(C)CN(CC)c1c([N+](=O)[O-])cc(C(F)(F)F)cc1[N+](=O)[O-] [Ethalfluralin],> 90
19,"CC(C)(c1ccc(O)cc1)c1ccc(O)cc1 [BPA, bisphenol A]",66.6
